In PubChem BioAssay (NCI) one finds growth data, which are given here for 40 compounds.

This is part of a sample that, as a whole, favours compounds with a hit. Of some 83,000 tested, about 20% had one in any assay.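 Single-concentration screen, 48 h exposure, 96-well plates. Endpoint: percent growth. Below 10 = active.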 Unmarked numbers belong to inactive results. Activity calls are given as the source filed them.

In this assay the test system is ACHN renal. Kind of assay: NCI-60 one-dose screen, 48 h (100 = growth as untreated, 0 = no growth, -100 = all killed). To be noted: 10 µM unless noted. As to the method:
Growth inhibition of the ACHN human tumor cell line is measured as a screen for anti-cancer activity. Cells are grown in 96 well plates and exposed to the test compound for 48 hours. Compounds are tested at a single concentration, which is 10^-5 M for most compounds. The reported endpoint is percent growth (GI% or GIPRCNT), where numbers from 0 - 100% represent growth inhibition, and numbers from -100% - 0 represent cell death. For example, a value of 40 represents 60% growth inhibition. A value of 0 means no net growth occurred over the course of the experiment. A value of -40 indicates 40% of cells at the beginning of the experiment died by the end of the experiment. A value of -100 means all cells are dead at the end of the experiment.
NCI-60 Human Tumor Cell Lines Screen was performed using the standard one-dose NCI protocol, which is described in more detail at https://dtp.cancer.gov/discovery_development/nci-60/default.htm.
Compounds with GIPRCNT values below 10 were considered active. Activity score was based on GIPRCNT using the following formula: […]
Score is 0 for GIPRCNT values of 100 or above, 50 for GIPRCNT values of 0, and 100 for GIPRCNT values of -100.
For `Cc1cc(N2CCCCCC2)nc(NC2CCCC(Nc3ccnc4cc(Cl)ccc34)C2)n1` (stereo not given), the growth is -98.6% (active).
With `CC1=C(O)C(=O)C(C(C#N)(C#N)C(C#N)C#N)C1` (stereo not given) the figure was 106%.
To `Cc1cc(N[C@@H]2CCC[C@H](Nc3ccnc4cc(Cl)ccc34)C2)nc(N2CCCCCC2)n1` belongs -85.5% (active); to `O=S(=O)(Nc1ccc(Br)c(Cl)c1)c1ccc(-c2cnc(C3CC3)o2)cc1`, 46.4%.
On to `CCCc1cc(=O)n2c(C(=O)Nc3cccc(C(=O)OCC)c3)c(C(=O)Nc3ccc(F)cc3)sc2n1`, for which the growth is 38.9% [30 µM].
To `COc1ccc(/C=C/c2nc(-c3n[nH]c(=O)n3-c3ccccc3)c3ccccc3n2)cc1` belongs 102%; to `Cc1nn(-c2cc(=O)[nH]c3ccccc23)c(N)c1C#N`, 101%; to `O=C1c2ccccc2OC=C(c2ccccc2)N1CCCCNc1ccc(S(=O)(=O)Nc2ncccn2)cc1`, 100%.
With `CC(C)(CCCN=C(N)Nc1ccc(Cl)cc1)c1ccc(F)cc1` the figure was 67.4%.
For the compound `C=C1C(=O)O[C@H]2[C@H]1CC/C(C=Nc1ccc(C(F)(F)F)cc1N)=C\CC[C@@]1(C)O[C@@H]21`, the growth is -38% (active).
To `COc1ccc(-c2cc(-c3ccc(Nc4ccnc5cc(Cl)ccc45)cc3)nc(N3CCOCC3)n2)cc1` belongs 80.7%; to `Cc1[nH]c(-c2ccc3cc[nH]c3c2)c2c1C(=O)CCCC2`, 41.2%; to `CON1C(=O)CC[C@]2(C)[C@H]3CC[C@@H]4C([C@@]5(C)CCC(=O)O5)CC[C@@]4(C)[C@]3(C)CC[C@H]2C1(C)C` (stereo not given in full), 96.6%.
With `CCOc1nc(-c2ccccc2)cc2c(O)c(C(=O)N/N=C/c3ccc(O)cc3O)[nH]c(=O)c12` the figure was 9.99% (active); with `O=C(COc1cccc(/C=C2\COc3ccccc3C2=O)c1)Nc1nccs1`, 88.2%; with `COc1cc(-c2nc(C(=O)NCC(=O)NO)nn2-c2ccc(Cl)cc2)cc(OC)c1OC`, 98.9%.
To `O=S(=O)(Nc1ccc(I)cc1F)c1ccc(-c2cnc(C3CC3)o2)cc1` belongs 77.2%.
As to `CCCCC/C(C=C(C#N)C#N)=C/c1ccccc1`, the growth is 41.6%.
To `COc1ccc(/C=N/C2=C(C#N)C(c3ccc(N(C)C)cc3)c3ccc4ccccc4c3O2)cc1` (stereo not given) belongs 66%; to `CCN(CC)S(=O)(=O)c1ccc(OC)c(NC(=O)c2[nH]c(C)c3c2CCCCC3=O)c1`, 31.1%; to `O=C(N=Nc1c(O)[nH]c2ccccc12)c1cc(-c2ccccc2)on1`, 97.2%.
To `Cn1c(NCCc2ccc(O)c(O)c2)nc2c1c(=O)n(Cc1ccc(Br)cc1)c(=O)n2C` belongs 32.9%.
To `Brc1ccc(-c2csc(Nc3ccccn3)n2)cc1` belongs 217%; to `COc1ccc(S(=O)(=O)N2CCCCCC2)cc1NC(=O)c1[nH]c(C)c2c1CCCCC2=O`, 25.2%.
Take `NC(=O)c1cc(Cl)ccc1NC(=O)/C=C/c1ccccc1`: the growth is 59.8%.
For the compound `FC(F)(F)c1ccc(-c2cn3nc(-c4c[nH]c5ccc(Br)cc45)sc3n2)cc1`, the growth is 88.6%.
`COc1ccc(-c2nc(SCC(=O)Nc3ccc(C(=O)/C=C/c4ccc(Cl)cc4)cc3)[nH]c(=O)c2C#N)cc1`: the growth was 98.9%.
With `Cc1cc(N2CCN(C)CC2)nc(NC2CCCC(Nc3ccnc4cc(Cl)ccc34)C2)n1` (stereo not given) the figure was -88.6% (active); with `N#CCCN=Nc1c(O)[nH]c2ccc([N+](=O)[O-])cc12`, 96.3%.
With `CC(C)C[C@@H](NC(=O)[C@@H](Cc1ccccc1)NC(=O)c1cnccn1)B1Oc2ccc(C[C@H](NC(=O)[C@H](Cc3ccc4c(c3)OB([C@@H](CC(C)C)NC(=O)[C@@H](Cc3ccccc3)NC(=O)c3cnccn3)O4)NC(=O)[C@@H](N)CC3CCC4OB([C@@H](CC(C)C)NC(=O)[C@@H](CC5CCCCC5)NC(=O)C5CNCCN5)OC4C3)C(=O)NCCCC[C@@H]3NC(=O)[C@@H](Cc4ccccc4)NC(=O)[C@H](CC(=O)O)NC(=O)CNC(=O)[C@H](CCCNC(=N)N)NC3=O)cc2O1` (stereo not given in full) the figure was -11.9% (active); with `C=C(C)[C@@H]1CC[C@]2(C(=O)OC)CC[C@]3(C)[C@H](CC[C@@H]4[C@@]5(C)C/C(=C/c6cccc(I)c6)C(=O)C(C)(C)[C@@H]5CC[C@]43C)[C@@H]12`, 90.8%; with `CC/C=C\C/C=C\C[C@H]1C/C=C2/C(=O)C=C[C@@H]2C/C=C\CCC(=O)O1`, -78.9% (active).
Regarding `O=C1NC(=S)NC(=O)C1CC(=O)n1c(-c2ccccc2)nc2ccccc21`, the growth is 86.6%.
For `O=C1Nc2ccc(Br)cc2C12Oc1ccccc1C1CC(c3ccc(F)cc3)=NN12` (stereo not given), the growth was 91%.
For the compound `CN1CCN(c2nc(NCCCNc3ccnc4cc(Cl)ccc34)c3ccccc3n2)CC1`, the growth was 50%.
With `O=C1CSC(=S)N1CCc1ccc(O)cc1` the figure was 91.4%; with `COc1cccc(-c2nc3sccn3c2-c2ccnc(NCCNS(=O)(=O)c3ccc(F)cc3)c2)c1`, 13%; with `COc1cccc(-c2nc3sccn3c2-c2ccnc(NCCNS(=O)(=O)c3ccccc3)c2)c1`, 10.4%.
To `O=S(=O)(Nc1ccc(Cl)c(F)c1)c1ccc(-c2cnc(C3CC3)o2)cc1` belongs 47.5%.
To `COc1ccc(Nc2nc(SC)nc(-c3cccc([N+](=O)[O-])c3)c2C#N)cc1` belongs 16.9%.
